From the supplement of paper PMC3334620
The full ranking holds about 33,000 sequences; the median of “E-score (-0.5 to 0.5)” is about -0.035, and the highest 2% start at about 0.35. For the sample, the highest values were picked, then their nearest neighbours and some sequences at random.

molecular target: T1, Pdr3 (UniProt P33200); assay: PBM E-score (8-mer binding enrichment) (E-score (-0.5 to 0.5)); higher = stronger / more preferred TF binding; settings: protein concentration: 200 nM; construct: GST-full length
T1 sequence: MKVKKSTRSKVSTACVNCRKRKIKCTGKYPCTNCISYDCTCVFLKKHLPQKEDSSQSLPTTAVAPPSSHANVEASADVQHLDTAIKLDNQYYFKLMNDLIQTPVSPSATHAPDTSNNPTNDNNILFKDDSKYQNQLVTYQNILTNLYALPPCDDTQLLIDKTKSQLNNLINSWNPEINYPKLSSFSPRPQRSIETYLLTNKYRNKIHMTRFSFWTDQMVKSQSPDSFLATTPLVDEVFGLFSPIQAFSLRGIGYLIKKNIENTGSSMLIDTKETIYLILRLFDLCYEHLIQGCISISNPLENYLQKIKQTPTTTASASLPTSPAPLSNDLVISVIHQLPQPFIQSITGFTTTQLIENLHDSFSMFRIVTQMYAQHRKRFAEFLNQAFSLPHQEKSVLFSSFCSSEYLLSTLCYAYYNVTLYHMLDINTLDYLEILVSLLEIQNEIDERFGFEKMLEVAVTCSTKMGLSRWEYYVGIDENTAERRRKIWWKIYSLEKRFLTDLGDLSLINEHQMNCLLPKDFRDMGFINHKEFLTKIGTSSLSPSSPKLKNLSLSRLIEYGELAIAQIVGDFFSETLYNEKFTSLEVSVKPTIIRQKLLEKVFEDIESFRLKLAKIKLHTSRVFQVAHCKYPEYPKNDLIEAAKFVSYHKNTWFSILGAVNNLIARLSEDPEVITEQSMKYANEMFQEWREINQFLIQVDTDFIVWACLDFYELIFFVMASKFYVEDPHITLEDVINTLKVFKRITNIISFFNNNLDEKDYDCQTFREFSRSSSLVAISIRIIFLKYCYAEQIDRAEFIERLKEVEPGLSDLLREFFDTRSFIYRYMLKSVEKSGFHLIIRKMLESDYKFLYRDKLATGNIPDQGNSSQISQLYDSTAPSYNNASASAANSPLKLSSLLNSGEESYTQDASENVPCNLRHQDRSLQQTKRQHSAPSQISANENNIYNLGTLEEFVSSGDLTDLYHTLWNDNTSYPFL
Description: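 Universal 'all 10-mer' protein binding microarrays (Agilent AMADID 015681) probed with GST-tagged S. cerevisiae TFs (full-length or DBD) made by in vitro transcription/translation (PURExpress), about 100-200 nM. Bound TF was detected with fluorescent anti-GST. Each ungapped 8-mer (which stands for itself and its reverse complement) is scored by the PBM enrichment score (E-score), a modified Wilcoxon-Mann-Whitney statistic from -0.5 to +0.5, computed with the Universal PBM Analysis Suite. Scale: above 0.35 generally sequence-specific binding.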

Sequence	PBM E-score
CGCGCGCC	0.241
CGATTCCC	0.181
CAATTCCG	0.435
TATACGGA	0.221
AGGAGAAT	-0.00643
CTTTTAAA	-0.00725
GTTTCCCA	0.0393
AACGGACG	0.241
GGCGAGCA	0.0206
CCACCGGA	0.428
CTACGGAG	0.246
CGTGAGGA	-0.063
ACCGGCAA	0.185
CCACGGAG	0.429
CATCCGGA	0.426
GGCCGGTA	0.274
CGTGCTTA	0.0586
ATCTCGGG	0.278
CATCCGTA	0.282
CTAGCATC	-0.172
CAGCGGAC	0.176
AGGCGCCG	0.161

Sequence	PBM E-score
CTCCGGAC	0.382
GGACCGGA	0.382
CAGCGGAG	0.274
ACGGATCT	0.271
TGCGATAA	0.0592
ATCCCCGG	0.386
GACGCGCA	0.0698
ATTCCAGA	0.0594
CTCCCGCA	0.145
ACCGGAAT	0.411
CGCACGGA	0.413
AACTTCCT	-0.108
TGCGCCAA	0.053
CATCCCCG	0.354
CTGCTCGA	-0.176
ACAGTTAC	-0.111
TCACTGAA	0.0661
CCCACGGC	0.0935
CCACCGGC	0.204
CCGTCGGC	0.285
ACATTTAT	-0.248
AGGTCTAA	-0.0213

Sequence	PBM E-score
ACCCGGGG	0.357
AGGGATTC	-0.0434
GGGAAACC	0.149
ATTCCGAA	0.436
CGGAAGCC	0.416
CCTAGGTA	-0.174
CTTCCAAA	-0.155
GCCGGCAC	0.392
CTCTTCAG	-0.243
CTCGCGGC	0.171
GTGGGAAC	-0.0738
CTAAGAAC	0.165
GCGGATGA	0.303
TACCGGTA	0.103
AAGTGTGT	-0.187
ACACCGAC	0.0164
ATCCCGCC	0.322
TGCATAAA	-0.00866
AATTCCCC	0.203
CATTTCCA	-0.0296
ATCGGAGC	0.275
ATCAGCGG	0.364

Sequence	PBM E-score
AACACAGT	-0.0579
GTTTTAGA	-0.0726
ACGGGATG	0.283
AGATCTCC	0.0532
AGATCCCG	0.4
GAGCGGGC	0.113
ACCGGGGG	0.0642
ATTTCCGC	0.413
GCAGCAAA	-0.103
CTTCAACC	0.00827
GATCCGGA	0.437
CTACGGAC	0.0596
AGTGTTCG	-0.0373
ACATATTA	-0.0563
GACGGGAA	0.203
AGAAGGTA	-0.0743
AGTCCGGC	0.216
CCCGAAAA	0.191
GGCTCGGA	0.338
CCGCCGAA	0.277
AGGCAGGA	-0.149
